PubChem BioAssay AID1209 (Sanford-Burnham Center for Chemical Genomics, 2008)
The whole screen tested about 190,000 compounds, of which about 810 (0.43%) were called active. The full list was thinned out, with actives kept by preference. Values without a mark were called inactive. No stated cut-off is given here; in the data, active means inhibition above about 50%; inactive means the rest.

Target: Mannose-6-phosphate isomerase (Homo sapiens) (UniProt P34949)
Experiment: inhibitors of human PMI, primary screen, biochemical, fluorescence intensity, coupled assay (AID 1209);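 further: plate controls were DMSO vehicle for no effect and wells lacking substrate for full effect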
Conditions: purified PMI enzyme, at 20 µM, stronger effect = higher value

Sequence of Mannose-6-phosphate isomerase (Homo sapiens) (P34949 whole entry, looked up): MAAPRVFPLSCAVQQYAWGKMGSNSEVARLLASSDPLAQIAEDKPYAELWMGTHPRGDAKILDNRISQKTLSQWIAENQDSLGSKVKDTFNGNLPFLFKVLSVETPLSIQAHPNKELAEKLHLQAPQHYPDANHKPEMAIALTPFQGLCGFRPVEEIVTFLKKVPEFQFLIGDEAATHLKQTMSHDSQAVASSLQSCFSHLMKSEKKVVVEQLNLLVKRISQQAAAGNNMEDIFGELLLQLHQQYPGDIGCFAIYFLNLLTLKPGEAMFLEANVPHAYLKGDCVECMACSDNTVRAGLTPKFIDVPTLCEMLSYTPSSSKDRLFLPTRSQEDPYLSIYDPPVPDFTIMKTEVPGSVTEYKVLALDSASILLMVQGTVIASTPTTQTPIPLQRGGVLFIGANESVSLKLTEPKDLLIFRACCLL

Question: How did the inhibition turn out when `COC(=O)C(C(C)=O)C1=C/C(=N\S(=O)(=O)c2ccc(C)cc2)c2ccccc2C1=O` (centres undefined) was run?
Answer: Its inhibition is 22.1%.

Question: For `COc1ccc(C2CC(=O)N3CN(Cc4ccco4)CSC3=C2C#N)cc1` (centres undefined), which inhibition is on record?
Answer: The inhibition was 59.1% (active).

Question: For `CCN1CCc2c(C#N)c(N3CCCCC3)nc(NCc3ccccc3)c2C1`, which inhibition is on record?
Answer: The inhibition was 30.4%.

Question: Which inhibition does the source give for `Cc1cc(NC(=O)CCc2ccc(S(=O)(=O)N3CCOCC3)cc2)n(-c2ccccc2)n1` here?
Answer: Its inhibition is -7%.

Question: For `CCc1ccc2nc(NC(=O)Cn3cnc4ccccc4c3=O)sc2c1`, which inhibition is on record?
Answer: The inhibition was -4%.

Question: Which inhibition does the source give for `COC(=O)CNC(=O)Cn1cnc2sc(C)c(S(=O)(=O)N3CCC(C)CC3)c2c1=O` here?
Answer: Its inhibition is -9%.

Question: For `CCOC(=O)c1sc(=S)n(-c2cc(OC)ccc2OC)c1N`, which inhibition is on record?
Answer: The inhibition was 65.3% (active).

Question: How did the inhibition turn out when `O=C(NCc1ccco1)c1cnn2c1NC(c1ccccc1)CC2C(F)(F)F` (centres undefined) was run?
Answer: Its inhibition is -6.3%.

Question: Which inhibition does the source give for `Cc1ccc(-n2nc3cc(C)c(N)cc3n2)cc1` here?
Answer: The inhibition was 75.3% (active).

Question: For `CN(Cc1ccno1)Cc1cn(C)nc1-c1ccc(Oc2ccccc2)cc1`, which inhibition is on record?
Answer: The inhibition was 26.3%.

Question: With `CC(=O)c1c(OC(=O)c2ccco2)c2ccccc2n1C` as the compound, how does the inhibition read?
Answer: Its inhibition is 4%.

Question: `O=C(OC(C(=O)NCc1ccco1)C(OC(=O)c1ccccc1)C(=O)NCc1ccco1)c1ccccc1` (centres undefined) was tested. Which inhibition did it give?
Answer: The inhibition was -6.4%.

Question: Which inhibition does the source give for `CCOC(=O)c1c(C)oc2c1c(C=NCC1CCCO1)c(O)c1ccccc12` (centres undefined) here?
Answer: The inhibition was 63.6% (active).

Question: How did the inhibition turn out when `COc1ccccc1NC(=S)N(CCc1nc2cc(C)c(C)cc2[nH]1)Cc1cccnc1` was run?
Answer: Its inhibition is -2%.

Question: For `N=c1sccn1CC(=O)NCc1ccc(Cl)cc1Cl`, which inhibition is on record?
Answer: Its inhibition is -8.6%.

Question: Which inhibition does the source give for `COC(=O)c1sccc1NC(=O)CSc1ccccc1N` here?
Answer: The inhibition was 12.4%.

Question: With `O=[N+]([O-])c1ccc(O)c2cccnc12` as the compound, how does the inhibition read?
Answer: Its inhibition is -10.1%.

Question: For `Cc1nc(SCC(=O)c2ccccc2)n[nH]1`, which inhibition is on record?
Answer: The inhibition was 65.9% (active).

Question: With `CCc1cccc(C)c1NC(=S)NCC1CCN(c2ccc(OC)cc2)C1` (centres undefined) as the compound, how does the inhibition read?
Answer: The inhibition was 55% (active).

Question: With `CC(C)(C)c1cc(CCC(=O)NN)cc(C(C)(C)C)c1O` as the compound, how does the inhibition read?
Answer: Its inhibition is -6.6%.

Question: Which inhibition does the source give for `CCOC(=O)Cc1csc(NC(=O)CC)n1` here?
Answer: Its inhibition is -9.9%.

Question: How did the inhibition turn out when `COc1cc2c(cc1OC)C1=C(C#N)CN(CC(=O)O)CN1CC2` was run?
Answer: The inhibition was 70.5% (active).

Question: With `CCN1CCN(c2nc3ccccc3nc2C(C#N)C(=O)OCc2ccccc2)CC1` (centres undefined) as the compound, how does the inhibition read?
Answer: Its inhibition is 8.9%.

Question: Which inhibition does the source give for `CCOC(=O)C1=C(C)Nc2ccccc2N=C1NC(=O)Cc1ccc(OC)cc1` here?
Answer: Its inhibition is 1.1%.

Question: How did the inhibition turn out when `Cc1ccc(S(=O)(=O)CCC(=O)Nc2ccc(F)cc2)cc1` was run?
Answer: The inhibition was 6.5%.

Question: `Cc1ccc(C)c(C(C)NC(=O)c2ccccc2Br)c1` (centres undefined) was tested. Which inhibition did it give?
Answer: The inhibition was -5.5%.

Question: Which inhibition does the source give for `CCOC(=O)c1c(C)oc2c1C(=O)c1ccccc1C2=O` here?
Answer: Its inhibition is -48.2%.

Question: `CN(C)c1ccc(N=Cc2ccco2)cc1` was tested. Which inhibition did it give?
Answer: Its inhibition is 44.6%.

Question: `CC(C)NS(=O)(=O)c1ccc(OCC(=O)NC(C)c2ccccc2)cc1` (centres undefined) was tested. Which inhibition did it give?
Answer: Its inhibition is 2.2%.
